# Assay results published in PubChem BioAssay AID977606 (Broad Institute, 2014).
# Hit rate of the full screen: of about 1,500 compounds, about 430 (29%) were called active. A selection follows. Measured potencies and affinities stand elsewhere. Values without a mark were called inactive. The rule behind the calls is not given here.
# Experiment: insulin secretion activators without glucose, dose response, counter-screen for glucose-dependent insulin secretion activators, cell-based, INS-1E, Gaussia luciferase, luminescence, cherry-pick (AID 977606);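 note: 0% = median of neutral control wells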
# Conditions: INS-1E Gaussia luciferase insulin secretion, no glucose, 100% = twice neutral-control luminescence; series mostly up to 35 µM; activation: at the top concentration
Structure (SMILES),activation [%],outcome
CCOc1ccc(CCNC(=O)Cn2ccc3ccccc3c2=O)cc1OCC,-1.1,–
COc1cc(CN(C)c2ccc(S(=O)(=O)N3CCCC3)cn2)ccc1OC(F)F,1.77,–
CC(C)(C)C1=Nn2c(nnc2C2CCCCC2)SC1,11.8,–
COc1ccc(CCNC(=O)CCC(=O)c2cccs2)cc1OC,-22.3,–
COc1ccc(C2CC(=O)C(c3ccc(C)cc3)=CN2Cc2ccccc2)cc1 (configuration not stated),-10.9,–
CCN1CCN(c2nnc(-c3ccccc3)c3ccccc23)CC1,-5.54,–
CCn1cc(C(=O)O)c(=O)c2cc(F)c(N3CCN(C(=S)NC(=O)c4cccc(C)c4)CC3)cc21,-18,–
CCOC(=O)c1nn(-c2ccccc2)c2nc(Nc3ccccc3)cc(=O)n12,-13.5,–
CC1CC1C(=O)Nc1cc(C(F)(F)F)ccc1N1CCOCC1 (configuration not stated),-7.62,–
O=C(N=C1SC2CS(=O)(=O)CC2N1c1ccc(F)c(Cl)c1)C1CC1 (configuration not stated),13.8,–
CCCc1nc(-c2cc3cc(C)ccc3[nH]c2=O)no1,43.8,–
CC(=O)N1CCN(c2nnc(-c3ccc(C)cc3)c3ccccc23)CC1,-0.606,–
O=c1c2sccc2n(Cc2cccc(F)c2)c(=O)n1-c1ccc(F)cc1,-6.27,–
CC1Oc2ccccc2N(Cc2cccc(F)c2)C1=O (configuration not stated),11.7,–
Cc1ccc(-c2ccc([C@@H]3[C@@H]4CN(Cc5ccccc5F)C[C@H]3N4)cc2)cc1,5.14,–
COc1ccc(CN(C)C(=O)COc2cccc(-n3cnnn3)c2)cc1OC,9.02,–
COc1cc(/C=N/NC(=O)CNC(=O)c2cccs2)ccc1O,0.237,–
O=C(Nc1ccc(F)cc1)C1COc2ccccc2O1 (configuration not stated),-15.7,–
CN(C(=O)c1ccc(C#N)cc1)c1nnc(-c2cnccn2)s1,-8.7,–
CC(C)CCn1c(=O)c2ccccc2n2c(CN3CCOCC3)nnc12,8.19,–
COc1ccc(C(=O)/C=C2/c3ccccc3CC(C)(C)N2C)cc1OC,16.4,–
O=C(NC(=S)Nc1cccc2[nH]ncc12)c1ccccc1,-4.69,–
Nc1[nH]c(C(=O)c2ccccc2)c(-c2ccncc2)c1C(=O)NCc1cccc2ccccc12,-26.7,–

Structure (SMILES),activation [%],outcome
COc1cc(CN2CCC(n3nccc3NC(=O)C3CCOC3)CC2)ccc1F (configuration not stated),-17.1,–
COc1ccc(C(=O)c2ccc(OC)c(OC)c2)cc1,-2.11,–
COc1ccc(-c2nc(N)ncc2-c2ccc(OC)c(OC)c2)c(O)c1,10.8,–
COc1ccc(C(=O)c2cnc[nH]2)cc1OC,-0.483,–
COc1ccc(C(=O)O/N=C(\N)c2ccc(OC)c(OC)c2)cc1,-1.47,–
c1ccc(-c2nnc3n2-c2ccccc2SC3)cc1,0.882,–
COCCOC(=O)C1=C(C)NC(=O)N(C(C)=O)C1c1ccc(Cl)cc1 (configuration not stated),-0.928,–
Cc1cc2nc(-c3ccc(Cl)cc3)c(Cc3ccsc3)n2c(C)c1Br,-6.36,–
CCn1c(C)nc2cc(S(=O)(=O)C(F)(F)F)ccc21,-6.94,–
COc1cc2[nH]c3c(Cl)ncnc3c2cc1OC,-0.758,–
COc1ccc(CC(=O)O/N=C(\N)c2ccccc2)cc1OC,-0.902,–
COc1ccc(/C=N/NC(=O)CCOc2ccccc2C)cc1OC,11.2,–
COc1ccc(/C=N/NC(=O)Cn2nnc3ccccc32)cc1OC,-12.4,–
CNS(=O)(=O)c1ccc2c3c(cccc13)C(=O)N2,3.01,–
CCOC(=O)c1c(N)c(C#N)c2n1CCCC2,-4.2,–
COc1ccc(NC(=O)C2CCCN2S(=O)(=O)c2ccc3c(c2)CC(C)N3C(C)=O)cc1OC (configuration not stated),-7.94,–
COc1ccc(CC(=O)OCC(=O)N2CCCc3ccccc32)cc1OC,0.376,–
O=S(=O)(c1ccc(Cl)nc1)N1CCc2ccccc21,-0.653,–
COc1ccc(C2=NOC(C(=O)Nc3cccnc3)C2)cc1OC (configuration not stated),9.59,–
CCOC(=O)c1sc2ncn(/N=C/c3cccnc3)c(=O)c2c1C,-12.6,–
COc1cc(C(=O)Nc2ccn(C)n2)ccc1OC(F)F,7.47,–
O=c1c2ccccc2nc(-c2ccco2)n1/N=C/c1ccco1,-8.39,–
O=c1c2ccccc2nc(-c2ccco2)n1Cc1ccccc1,-3.55,–

Structure (SMILES),activation [%],outcome
O=C([C@H]1O[C@@H](n2ccc(=O)[nH]c2=O)[C@H](O)[C@@H]1O)N1CCN(c2ccc(Cl)cn2)CC1,68.2,–
CCCn1nc(C(=O)NC2CC2)c2ccccc2c1=O,-5.12,–
Cc1nc2ccccc2c(=O)n1CCCN1CCOCC1,-11.5,–
CCOCCCn1c(SCc2ccccc2)nnc1-c1ccncc1,6.18,–
CC(C)c1ccc(NC2CCCN(C(=O)c3cccnc3)C2)cc1 (configuration not stated),-5.56,–
COc1ccc(CCn2ccc(O)c(Cc3c(F)cccc3Cl)c2=O)cc1OC,-4.25,–
CCN(C[C@H]1N[C@@](CC)(C(=O)OC)[C@H]2C(=O)N(C)C(=O)[C@@H]12)S(=O)(=O)c1ccc(OC)cc1,-1.45,–
COC(=O)C1=C(C)NC(=S)NC1c1ccc(OC)cc1 (configuration not stated),7.53,–
COc1ccc(CCC(=O)NC2CCC(C)CC2)cc1 (configuration not stated),-4.09,–
CNc1nc(Nc2ccccc2)nc(OCC(F)(F)F)n1,8.61,–
CCCCN(Cc1nc2ccccc2c(=O)[nH]1)C(=O)c1nn(C)c(=O)c2ccccc12,-9.37,–
c1cn2cc(-c3ccc(CN4CCOCC4)cc3)ccc2n1,-12.3,–
CC(C)CN(C(=O)C1CCCCC1)C1CCS(=O)(=O)C1 (configuration not stated),-8.45,–
Cc1ccc(CN(C(=O)c2cccs2)C2CCS(=O)(=O)C2)cc1 (configuration not stated),11,–
Cc1c(Cc2ccccc2)sc(NC(=O)c2ccco2)c1C(N)=O,-3.42,–
Cc1c(Cc2ccccc2)sc(NC(=O)C(C)(C)C)c1C(N)=O,38.4,–
COC(=O)c1cc(S(=O)(=O)NCC2CCN(Cc3cc(C)ccc3C)CC2)c[nH]1,8.92,–
Cc1ccc(C)c(OCC(=O)Nc2cc(NC(=O)COc3cc(C)ccc3C)cc(C(=O)O)c2)c1,-15.1,–
Cc1ccc(C)c(OCC(=O)NCC(C)(C)N2CCOCC2)c1,-11.9,–
O=C1CC(=O)Nc2cc(S(=O)(=O)NCc3cccs3)ccc2N1,-3.25,–
O=C1CSC(c2cccc(O)c2)N1Cc1ccccc1 (configuration not stated),-0.893,–
CC(C)Cc1nc2oc3c(NCc4cccnc4)ncnc3c2c2c1CCC2,-15,–
CCOC(=O)C1CCCN(C(=O)c2ccccc2OC(F)(F)F)CC1 (configuration not stated),1.8,–

Structure (SMILES),activation [%],outcome
CN(C)N1C(N)=C(C#N)C(c2ccc(F)cc2)C2=C1CCCC2=O (configuration not stated),7.12,–
O=c1c2ccccc2c(-c2ccccc2)nn1-c1ccccn1,-6.35,–
O=C(O)c1ccc(-n2nc(-c3ccccc3)c3ccccc3c2=O)cc1,-3.75,–
Cc1ccccc1SC1CCN(C(=O)C2CCC(=O)N(C3CC3)C2)CC1 (configuration not stated),0.358,–
COc1ccc(CCNC(=O)C(=O)c2c(C)n(C)c3ccccc23)cc1OC,-5.15,–
CCc1nc(N)nc(N)c1-c1ccc(Cl)c(N=[N+]=[N-])c1,–,inactive
COc1ccc(C(C)=O)cc1CSCc1cc(C(C)=O)ccc1OC,0.399,–
CN(C)CCCN(C(=O)CCOc1ccccc1)c1nc2c(F)cccc2s1,22.9,–
COc1ccc(CCNC(=O)CCn2c(=O)c3cccn3c3cccnc32)cc1OC,-8.89,–
COc1ccc(C2=NN(C(=O)c3ccco3)C(c3cccs3)C2)cc1OC (configuration not stated),2.94,–
CC(=O)N1CCN(c2nnc(-c3ccccc3)c3ccccc23)CC1,-7.28,–
COc1ccc(-c2cnnn2-c2ccc(N)cc2)cc1OC,14.5,–
CCOC(=O)c1cc(-c2ccncc2)nc2c1c(C)nn2-c1ccccn1,-12.8,–
CCOC(=O)c1nc2nc(-c3cccs3)cc(C(F)(F)F)n2n1,-2.27,–
CCN(CC)C(=O)C1(P(=O)(c2ccccc2)c2ccccc2)CCC1,3.86,–
CCCNC(=O)C1(C)CCCN(Cc2cccn2C)C1 (configuration not stated),2.12,–
CC(C)(C)c1ccc(S(=O)(=O)N2CC(C(=O)O)Oc3ccc(Cl)cc32)cc1 (configuration not stated),-17.2,–
N#CCCCc1cc2ccccc2cn1,-1.65,–
Cc1cc(Br)c2c(c1)C1(OCCO1)C(=O)N2,-15.4,–
CCCc1c(C)c2ccc(OCC(C)=O)cc2oc1=O,31.2,–
CNc1nc(-c2ccccc2)cc(-c2ccccc2)n1,-10.1,–
CCS(=O)(=O)c1nc(S(=O)(=O)c2ccc(C)cc2)c(N2CCC(O)CC2)s1,5.07,–
COc1ccc(C(C)=O)cc1Cn1cnc2c(cnn2C)c1=O,3.6,–

Structure (SMILES),activation [%],outcome
COc1ccc(/C=N/NC(=O)Cn2cnc3ccccc3c2=O)cc1OC,6.92,–
O=C(Cn1cnc2sc(-c3ccccc3)cc2c1=O)NCCc1ccccc1,-15.1,–
O=C(Nc1cccc(Cl)c1)c1cnn2cccnc12,20.9,–
CCc1nc2ccc(C(=O)NCCCN(C)C)cn2c1N(C)Cc1ccc(OC)cc1,-1.71,–
COc1ccc(C2=NN(C(=O)c3ccco3)C(c3ccco3)C2)cc1OC (configuration not stated),-1.59,–
O=C(CCn1ccc2cc(S(=O)(=O)N3CCCC3)ccc21)NCc1cccc(F)c1,-20.7,–
c1ccc(CNc2nc(Oc3ccncc3)c3sccc3n2)cc1,-5.34,–
Cc1cc(Cl)ccc1-c1nc(NCc2ccccc2)nc2ccsc12,13.2,–
COc1ccc(C2C3CCCCC3(O)CCN2C(=O)c2cccs2)cc1 (configuration not stated),-6.6,–
CCn1c(SCc2cc(=O)[nH]c3ccccc23)nc2c1c(=O)n(C)c(=O)n2C,-0.85,–
C=CCN(Cc1ccc(OC)c(OC)c1)C(=O)N1CCOCC1,5.63,–
S=C(NCc1ccccc1)Nc1ccc2cn[nH]c2c1,-12.7,–
CCC(=O)Nc1nnc(Sc2ccc(N(C)C)cc2)s1,-2.97,–
CCSc1nnc(NC(=O)c2csc(C)c2)s1,3.32,–
CCOc1ccc(CCNC(=O)CCC(=O)c2cccs2)cc1OCC,-12.3,–
CCOC(=O)Cc1csc(NC(=O)c2ccc(OC)c(OC)c2)n1,6.38,–
COCCn1c(=O)[nH]c2cc(C(=O)Nc3cc(OC)c(OC)c(OC)c3)ccc2c1=O,8.32,–
COCCNC(=O)CCCn1c(=O)c2ccccc2n(Cc2ccccc2C#N)c1=O,-18.3,–
COc1ccc(CCNS(=O)(=O)c2ccc(Cl)s2)cc1OC,-2.93,–
O=C(c1cc(-c2ccc(F)cc2)nc2ccccc12)N1CCN(C2CCS(=O)(=O)C2)CC1 (configuration not stated),0.694,–
